Among the data in PubChem BioAssay (Tox21) are Potency and outcome values, retold here.

Test [1] in a line: qHTS assay for small molecule agonists of the p53 signaling pathway (AID 651631; calls by dose curve; also: nearly all actives have a fitted effect of over 15% in size). Put shortly: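 We treat p53RE-bla HCT-116 cells with compounds for 16 h at 37 °C, add LiveBLAzer B/G FRET substrate for 2 h at room temperature, and measure fluorescence intensity.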
In general terms: qHTS replaces the single test concentration by a dilution series.

A short description of test [2]: qHTS assay for small molecule agonists of the p53 signaling pathway - cell viability (AID 651633; calls by dose curve;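 also: p53RE-bla HCT reporter cells with a stable beta-lactamase p53 reporter; series mostly up to about 83 µM; nearly all actives have a fitted effect of over 30% in size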). Put shortly:
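p53RE-bla cells were treated with compound for 16 hours at 37 C. Cytotoxicity was then measured as CellTiter-Glo luminescence after 30 min at room temperature.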

Test [3] in a line: qHTS assay for small molecule disruptors of the mitochondrial membrane potential - cell viability (AID 720634; calls by dose curve;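 also: human HepG2 liver cancer cells; series mostly up to about 83 µM; nearly all actives have a fitted effect of over 20% in size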). Put shortly:
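HepG2 cells seeded overnight at 37 C, then exposed to compound or DMSO for 1 hr at 37 C, 5% CO2. m-MPI dye added, then CellTiter-Glo for 30 min at room temperature; viability read as ATP luminescence.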

The nature of test [4]: qHTS assay for small molecule disruptors of the mitochondrial membrane potential (AID 720635). Also: potency is read from the fitted curve at half-maximal effect. Put shortly:
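HepG2 cells exposed to compound 1 hr at 37C, then Mito-MPS dye 30 min. Ratio read of aggregate (540/590 nm) versus monomer (490/535 nm) fluorescence.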

A short description of test [5]: qHTS assay to test for compound auto fluorescence at 590 nm (red) in HepG2 cells (AID 720674). Put shortly: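 Seeding: 2,000 HepG2 cells/well, MEM/10% FBS, overnight 37 C. Dosing: compound vs DMSO. Incubation: 1 hr, 37 C, 5% CO2. Read: fluorescence 540 ex/590 em, Rose Bengal sodium as red reference.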
A short description of test [6]: qHTS assay to test for compound auto fluorescence at 535 nm (green) in HepG2 cells (AID 720675).
Test [7] is described as follows: qHTS assay to test for compound auto fluorescence at 460 nm (blue) in HEK293 cells (AID 720678). Put shortly: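 Auto fluorescence in the blue band was quantified as triamterene equivalency. HEK293 cells were seeded at 2,000/well, dosed after a 4-5 hr attachment, and kept overnight at 37C before the 405/460 nm reading.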
Test [8] in a line: qHTS assay to test for compound auto fluorescence at 590 nm (red) in HEK293 cells (AID 720679). Put shortly:
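Autofluorescence equivalency to Rose Bengal sodium, 540/590nm, in HEK293 cells exposed overnight to 23 nL compound per well.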

A short description of test [9]: qHTS assay to test for compound auto fluorescence at 535 nm (green) in HEK293 cells (AID 720680).
A short description of test [10]: qHTS assay to test for compound auto fluorescence at 460 nm (blue) in HEK293 cell free culture (AID 720681). Put shortly:
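Compounds were added to cell-free DMEM with 10% FBS and fluorescence read directly. The blue channel used 405 nm excitation and 460 nm emission, with triamterene as the reference fluorophore.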

The nature of test [11]: qHTS assay to test for compound auto fluorescence at 535 nm (green) in HEK293 cell free culture (AID 720682). Put shortly: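 Green-channel intensity (Ex/Em 485/535 nm) was recorded from compound-treated wells containing only DMEM with 10% FBS. Fluorescein provided the equivalency standard.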
Test [12] is described as follows: qHTS assay to test for compound auto fluorescence at 590 nm (red) in HEK293 cell free culture (AID 720683). Put shortly: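 Cell-free wells of DMEM with 10% FBS received compound, and intrinsic fluorescence was read at excitation/emission 540/590 nm. Values expressed as equivalence to Rose Bengal sodium.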
Test [13] in a line: qHTS assay to test for compound auto fluorescence at 590 nm (red) in HepG2 cell free culture (AID 720684). Put shortly:
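Compound was pinned into wells holding MEM with 10% FBS and no cells, and red fluorescence was read at Ex/Em 540/590 nm. Signal is expressed as auto fluorescence equivalency relative to Rose Bengal sodium.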

Test [14] can be described thus: qHTS assay to test for compound auto fluorescence at 535 nm (green) in HepG2 cell free culture (AID 720686).
Test [15] can be described thus: qHTS assay to test for compound auto fluorescence at 460 nm (blue) in HepG2 cells (AID 720687). Put shortly: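 HepG2 cells in MEM with 10% FBS, attached overnight at 37 C, were exposed to compound or DMSO for 1 hr at 37 C, 5% CO2. Blue fluorescence was read at 405/460 nm, with triamterene as reference fluorophore.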
Test [16] deals with Glucocorticoid receptor (Homo sapiens) (UniProt P04150). The experiment in a line: qHTS assay to identify small molecule agonists of the glucocorticoid receptor (GR) signaling pathway (AID 720691; active = well fitted activation curve with a large enough effect in the signal ratio in the repeat runs, not every such curve was filed as active; the % refers to the signal ratio). Put shortly: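 GR-bla HeLa cells (beta-lactamase reporter under glucocorticoid response element) were plated 4 h at 37 C/5% CO2, given compounds in DMSO, and incubated 18 h at 37 C. LiveBLAzer B/G FRET substrate was added for 2 h at room temperature, then fluorescence intensity read.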

Test [17] shares this target. Briefly: qHTS assay to identify small molecule antagonists of the glucocorticoid receptor (GR) signaling pathway (AID 720692; active = well fitted inhibition curve with a large enough effect in the signal ratio in the repeat runs, not every such curve was filed as active; the % refers to the signal ratio; also: potency is read from the fitted curve at half-maximal effect). Put shortly: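 GR-bla HeLa cells (beta-lactamase reporter under glucocorticoid response element) were pre-plated 4 h at 37 C, treated with compounds plus 5 nM dexamethasone (final) for 18 h, then read by LiveBLAzer B/G FRET fluorescence after 2 h.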

The nature of test [18]: qHTS assay for small molecules that induce genotoxicity in human embryonic kidney cells expressing luciferase-tagged ATAD5 (AID 651632). Also: nearly all actives have a fitted effect of over 15% in size. Put shortly: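 HEK293T cells carrying a luciferase reporter tagged to ATAD5 were exposed to compound or DMSO vehicle for 16 hr at 37C, 5% CO2. Amplite was added, and after 30 min at room temperature luciferase activity was read as a marker of ATAD5 induction.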

Test [19] can be described thus: qHTS assay to test for compound auto fluorescence at 460 nm (blue) in HepG2 cell free culture (AID 720685). Put shortly: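 Compound (23 nL) or DMSO pinned into cell-free MEM with 10% FBS; blue fluorescence read at 405/460 nm excitation/emission, expressed as auto-fluorescence equivalency to triamterene.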
Test [20] is described as follows: qHTS assay for small molecules that induce genotoxicity in human embryonic kidney cells expressing luciferase-tagged ATAD5 - cell viability (AID 651634; calls by dose curve; also: nearly all actives have a fitted effect of over 25% in size; also: potency is read from the fitted curve at half-maximal effect). Put shortly: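 HEK293T cells expressing luciferase-tagged ATAD5 were exposed to compound or DMSO for 15.5 hr at 37C, 5% CO2. Viability was then read as live-cell protease activity by CellTiter-Fluor fluorescence after 30 min at 37C.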

Values joined by “and” are separate entries in the source; they are usually repeats but may differ in a detail not shown here. Equal values may be shown once. Results filed as inconclusive are left out. More than one record can exist for a structure, and the calls need not agree. Active and inactive are the calls of the source. Unless noted, calls follow the shape of the dose curve; as a rule, active = well fitted curve in the direction sought with a large enough effect in the repeat runs; inconclusive = weak or mixed curves; inactive = no such curve, though single readings can be large; an effect the other way counts as inactive or inconclusive.

Chain of Glucocorticoid receptor (Homo sapiens) (P04150 whole entry, looked up): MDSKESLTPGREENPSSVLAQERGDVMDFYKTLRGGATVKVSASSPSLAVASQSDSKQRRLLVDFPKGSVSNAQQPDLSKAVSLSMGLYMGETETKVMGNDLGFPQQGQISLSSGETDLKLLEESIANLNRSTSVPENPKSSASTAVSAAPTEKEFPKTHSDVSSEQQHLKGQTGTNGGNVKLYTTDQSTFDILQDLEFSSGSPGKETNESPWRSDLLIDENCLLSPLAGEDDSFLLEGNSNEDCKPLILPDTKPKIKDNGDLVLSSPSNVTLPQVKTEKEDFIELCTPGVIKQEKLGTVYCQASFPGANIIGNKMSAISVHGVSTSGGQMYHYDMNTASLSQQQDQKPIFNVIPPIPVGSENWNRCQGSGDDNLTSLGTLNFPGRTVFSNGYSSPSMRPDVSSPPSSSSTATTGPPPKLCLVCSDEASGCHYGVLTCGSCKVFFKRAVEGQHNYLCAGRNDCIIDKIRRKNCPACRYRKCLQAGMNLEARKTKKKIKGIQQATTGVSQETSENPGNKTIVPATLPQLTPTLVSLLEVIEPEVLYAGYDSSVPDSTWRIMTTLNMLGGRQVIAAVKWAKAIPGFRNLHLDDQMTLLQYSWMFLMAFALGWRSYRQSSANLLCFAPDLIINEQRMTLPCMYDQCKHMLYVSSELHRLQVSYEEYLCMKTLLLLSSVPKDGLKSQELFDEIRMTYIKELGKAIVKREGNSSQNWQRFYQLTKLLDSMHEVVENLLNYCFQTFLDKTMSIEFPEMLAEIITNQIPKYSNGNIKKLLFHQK

`C=Cc1ccc(S(=O)(=O)O)cc1`: the Potency result in test [1], in test [2], in test [3], in test [4], in test [7] and in test [10] was “inactive” in each case. The Potency entry in [15] and in test [16] was “inactive” throughout. Further, the result in test [5], in test [6], in test [8], in [9], in [11] and in test [12] was inactive. Also, the outcome in test [13] and in test [14] was inactive. For the same molecule, the Potency result in test [17] is “inactive and 19.5 µM (active)”.

Turning to `CCn1cc(C(=O)O)c(=O)c2cc(F)c(N3CCNCC3)cc21`, the Potency result in test [1], in test [18], in test [2], in test [3], in test [7] and in [10] was “inactive” in each case. The Potency result in [19], in test [15], in [16] and in [17] was “inactive” throughout. The call in [5], in test [6], in test [8], in [9], in test [12] and in test [13] was inactive. For the same molecule, in test [14], the call was inactive.

For `CC(=O)Nc1cc(S(=O)(=O)O)cc2cc(S(=O)(=O)O)c(N=Nc3ccccc3)c(O)c12`, the Potency entry in test [1], in test [18], in test [2], in [7], in [10] and in test [19] was “inactive” throughout. Besides, the Potency entry in test [15] was “inactive”. For the same molecule, the molecule was classed as inactive in test [5], in test [6], in test [8], in [9], in test [11] and in test [12]. The outcome in [13] and in test [14] was inactive.

Turning to `C=C(C)C(=O)OCCCCCCCCCCCCC`, the Potency result in test [1], in test [2], in test [20], in test [3], in test [4] and in test [7] was “inactive” in each case. The Potency entry in test [10], in [19] and in test [15] was “inactive” throughout. Also, the molecule was called inactive in [5], in [6], in test [8], in test [9], in test [11] and in test [12]. In addition, the result in test [13] and in [14] was inactive.

Take `CC(C)C(O)(c1ccc(OC(F)(F)F)cc1)c1cncnc1` (stereo not given): the Potency entry in test [1], in test [2], in test [3], in test [7], in test [10] and in [19] was “inactive” in each case. Moreover, the Potency entry in test [15] and in test [16] was “inactive” each time. Moreover, the molecule was classed as inactive in [5], in test [6], in [8], in test [9], in test [11] and in test [12]. Also, the call in [13] and in test [14] was inactive.

With `CC(CCC(=O)O)C(=O)O` (stereo not given), the Potency entry in test [1], in [2], in test [20], in test [3], in test [4] and in test [7] was “inactive” throughout. For the same molecule, the Potency entry in [10], in [19], in test [15], in test [16] and in test [17] was “inactive” in each case. Further, the molecule was classed as inactive in [5], in test [6], in test [8], in test [9], in test [11] and in test [12]. In addition, the molecule was called inactive in test [13] and in [14].

Turning to `COc1ccccc1N1CCN(CCCCNC(=O)c2ccc(-c3ccc(C(C)=O)cc3)cc2)CC1`, the Potency result in test [1], in [18], in [20], in test [3], in [4] and in test [7] was “inactive” each time. Moreover, the Potency entry in test [10], in test [19], in test [15], in test [16] and in test [17] was “inactive” each time. Besides, the result in test [5], in [6], in [8], in test [9], in test [11] and in test [12] was inactive. Further, the outcome in [13] and in [14] was inactive.

As for `CC=C(Cl)Cl`, the Potency entry in [1], in [2], in [20], in test [3], in test [7] and in test [10] was “inactive” throughout. Besides, the Potency entry in test [19], in test [15] and in test [16] was “inactive” each time. In addition, the result in test [5], in test [6], in test [8], in test [11], in [12] and in test [13] was inactive. In addition, the molecule was classed as inactive in test [14].

In the case of `CC(=O)OCCN(CCOC(C)=O)c1ccc(N=Nc2ccc([N+](=O)[O-])cc2C#N)cc1`, the Potency result in test [1], in test [2], in [7], in test [10], in test [19] and in test [15] was “inactive” in each case. For the same molecule, the Potency result in [16] was “inactive”. Further, the Potency in test [20] was 61.1 µM (active); in test [4] it was 6.86 µM (active). Also, the call in test [6], in [8], in [9], in [11], in [12] and in test [13] was inactive. The molecule was classed as inactive in [14].

As to `O=C(O)CCC(=O)C(=O)O`, the Potency entry in test [1], in test [2], in test [20], in test [3], in test [4] and in test [7] was “inactive” each time. Besides, the Potency result in [10], in [19], in [15], in [16] and in [17] was “inactive” each time. The molecule was classed as inactive in test [5], in test [6], in test [8], in test [11], in test [12] and in test [13]. Besides, the outcome in [14] was inactive.
